BCR signal inh = qHTS Assay to Find Inhibitors of Chronic Active B-Cell Receptor Signaling | Potency, µM (highest dose often 46.1 µM), for inactives: at the highest dose activity change, negative = inhibition, actives largely listed as inhibitors | AID 493014, 2011 | actives 0.05% (n = 340,000) | ABC-DLBCL IkBa-CBG/CBR reporter, luminescence ratio, 4 h; active = well fitted inhibition curve with a large enough effect in the signal ratio, with a control signal flat, not every such curve was filed as active; inconclusive = small, poorly fitted or top-dose-only effect, or effect the other way, or a change in a side signal; the % refers to the signal ratio;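 note: potency is the fitted concentration of half-maximal effect; plate controls were basal doxycycline-induced cells for no effect and cells given 10 µM MG132 for full effect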
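TMD8 human ABC-DLBCL cells with doxycycline-inducible IκBα–green luciferase fusion and unfused red luciferase, in 0.5% FBS medium; compounds up to 46 uM, 4 h at 37C. Green/red luminescence ratio, filter-overlap corrected, fitted to concentration-response curves.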
SW480 rerep = A quantitative high throughput screen for small molecules that induce DNA re-replication in SW480 colon adenocarcinoma cells; actives 1.8% (n = 340,000); AID 624297, 2012; SW480 DNA re-replication, Hoechst DNA content imaging, 48 h; Potency, µM (highest dose often 46.1 µM), without a hit: at the highest dose re-replication activation, most hits filed as activators; note: potency is the fitted concentration of half-maximal effect; % of control where 0% means no effect; nearly all actives have a fitted effect of over 55% in size
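Hoechst fluorescence of nuclei (405 nm excitation, 500-530 nm emission) measured by plate-scanning imager after 48 hr compound exposure at 37 C; re-replication scored as increased number of nuclei with elevated intensity.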
MCF10A rerep = A quantitative high throughput screen for small molecules that induce DNA re-replication in MCF 10a normal breast cells. MCF 10A DNA re-replication, Hoechst nuclear intensity, 48 h. Potency, µM (highest dose often 46.1 µM), for inactives: top-dose activity, positive = re-replication, most hits filed as activators. actives 2.9% (n = 350,000). AID 624296, 2012; note: potency is the fitted concentration of half-maximal effect; % of control where 0% means no effect; nearly all actives have a fitted effect of over 50% in size
IL1B secr inh = qHTS for Inhibitors of Inflammasome Signaling: IL-1-beta AlphaLISA Primary Screen; THP-1 LPS/ATP IL-1B secretion, AlphaLISA, 16 h; stronger effect = lower value; activity change, % at 57.5 µM; actives 4.7% (n = 360,000); AID 743279, 2014; in the data active = activity change below about -50%; inconclusive = mostly about -30% to -49%; note: % is set by controls: 0 for no effect and ±100 for the full control effect
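Secreted IL-1B measured by AlphaLISA bead assay after 16 h compound exposure of THP-1 cells; compounds (final up to 57.5 uM) added 1 h before LPS (250 ng/mL) and ATP (1.25 mM) stimulation; lower signal means less secretion.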
TDP1 cell noCPT = qHTS for Inhibitors of human tyrosyl-DNA phosphodiesterase 1 (TDP1): qHTS in cells in absence of CPT | Potency, µM (doses to about 46.2 µM), for the others: at the top dose activity change, negative = growth inhibition, usual class: inhibitors | DT40 Tdp1-/- hTDP1 cells, no CPT, ATP luminescence, 48 h | actives 15% (n = 420,000); note: potency is the fitted concentration of half-maximal effect; % is set by controls: 0 for no effect and ±100 for the full control effect; nearly all actives have a fitted effect of over 55% in size
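A cellular qHTS used chicken DT40 cells lacking endogenous Tdp1 but carrying stably transfected human TDP1. Compounds were applied without camptothecin, and cell growth kinetics were judged by ATP-dependent luminescence after ≥48 hr.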
DT40 TDP1 CPT = qHTS for Inhibitors of human tyrosyl-DNA phosphodiesterase 1 (TDP1): qHTS in cells in presence of CPT; chicken DT40 Tdp1-/-;hTDP1 cells + 20 nM CPT, ATP luminescence, 48 h; Potency, µM (series often up to 46.2 µM), inactives show top-dose activity change, negative = growth inhibition, hits mostly inhibitors; actives 12% (n = 420,000); note: potency is the fitted concentration of half-maximal effect; % is set by controls: 0 for no effect and ±100 for the full control effect; nearly all actives have a fitted effect of over 55% in size
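Chicken DT40 Tdp1-/- cells complemented with human TDP1, 400 cells/well, exposed to compounds plus 20 nM camptothecin for at least 48 h at 37 C; viability read as ATP content by CellTiter-Glo luminescence.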
Numbers without * were called inactive; ? = inconclusive; nt = no result given. Compounds with a hit are over-represented: about 19% of the library has one in this group of screens. Unless noted, calls come from the whole dose curve; as a rule, active = well fitted curve in the direction sought with a large enough effect; inconclusive = small, poorly fitted or top-dose-only effect, or another doubt; inactive = no such curve, though single readings can be large; an effect the other way counts as inactive or inconclusive.

SMILES | BCR signal inh | SW480 rerep | MCF10A rerep | IL1B secr inh | TDP1 cell noCPT | DT40 TDP1 CPT
CCOC(=O)N1CCN(c2nc(-c3cccc(OC)c3)cc(C(F)(F)F)n2)CC1 | 3% | 0% | ? | -8 | 21µM* | ?
CCCSc1ncc(Cl)c(C(=O)Nc2nc3ccc(C)cc3s2)n1 | nt | nt | nt | nt | -25% | 4%
CCc1nc2c(OCC(=O)N3CCOCC3)cccn2c1N(C=O)Cc1ccccc1 | nt | nt | nt | 23 | -3% | -6%
COc1ccc(C(C(=O)NC2CCCC2)N(C(=O)c2ccco2)c2cc3c(cc2C(C)=O)OCO3)cc1 (configuration not stated) | 0% | -1% | -1% | 0 | -26% | 7%
CCC(C)[C@H]1COCCS(=O)(=O)N1Cc1ccccc1 (some centres not stated) | -14% | -7% | ? | -6 | -27% | -8%
CCOc1ccc(NC(=O)CCS(=O)(=O)c2ccc(Br)s2)cc1 | nt | nt | nt | nt | 15µM* | 18µM*
CC1CCCCN1S(=O)(=O)c1ccc(C(=O)Nc2ccccc2-c2nc3ccccc3[nH]2)cc1 (configuration not stated) | 8% | -3% | 0% | 2 | 15µM* | 21µM*
CCc1nc2c(OCc3ccc(C(F)(F)F)cc3)cccn2c1N(C)C(C)=O | nt | nt | nt | -9 | ? | ?
Cc1onc(-c2ccccc2Cl)c1C(=O)Nc1ccccc1O | 9% | 2% | 5% | 32 | 18µM* | ?
CCOC(=O)c1c(C)oc2c1cc(O)c1ccccc12 | ? | -12% | 1% | 38 | -17% | -18%
CC(C)(C)c1ccc(-n2nc(C#N)c(Cl)cc2=O)cc1 | ? | 4.1µM* | 2.9µM* | -97* | 2.9µM* | 3.7µM*
CN(C)c1ccc(/C=C/c2c[n+](C)cc3ccccc23)cc1 | nt | nt | nt | nt | 0.28µM* | 0.35µM*
CCc1nc2c(OCCOc3ccc(F)cc3)cccn2c1N(C)C(=O)CC(C)C | nt | nt | nt | -2 | 10µM* | 16µM*
C=CC[C@@H](CC(=O)N(CCO)Cc1ccccc1)C(=O)NCCOC(=O)[C@@H](CC=C)Cc1ccc(F)cc1 | ? | -48% | 9% | -2 | 13µM* | 21µM*
Cc1nn(C(C)C(=O)NC2CCC(C)CC2)c(=O)c2cc3sccc3n12 (configuration not stated) | nt | nt | nt | nt | ? | 15µM*
COc1ccccc1CCNS(=O)(=O)c1ccc(N2CCCCS2(=O)=O)cc1 | nt | nt | nt | nt | 21µM* | 23µM*
CC(=O)N1CCN(C(=S)c2ccc(-c3ccc(Cl)cc3)o2)CC1 | ? | -11% | 4% | -12 | 26µM* | ?
Cc1ccc2[nH]cc(C(=O)CCl)c2c1 | ? | ? | ? | -101* | 4.1µM* | 2.6µM*
O=C(CNCc1ccccc1Cl)Nc1cc(S(=O)(=O)N2CCOCC2)ccc1Cl | 0% | -4% | -8% | -11 | ? | -25%
CC(O)(c1cccc(F)c1)c1nc(-c2cccc(F)c2)cs1 (configuration not stated) | nt | nt | nt | -30 | ? | ?
CN(C)S(=O)(=O)c1ccc(N2CCCC2)c(C(=O)N2CCN(S(=O)(=O)c3ccc(F)c(F)c3)CC2)c1 | nt | -2% | -7% | 9 | -19% | -29%
COc1ccc(-c2ccc(CN3C(CC(C)C)C(=O)N(Cc4cn(Cc5ccco5)nn4)CCS3(=O)=O)cc2)cc1 (configuration not stated) | nt | nt | nt | -15 | 7.3µM* | 7.3µM*
CCC1(C)OC(=O)NN(c2ccc(C)cc2)C1(C)O (configuration not stated) | -1% | 2% | 6% | -2 | -5% | -11%
COc1ccc([N+](=O)[O-])cc1NC(=O)C(C)N(C)Cc1cccc(OC)c1OC (configuration not stated) | -4% | 17% | 30% | 2 | 16µM* | 21µM*
CCN1C(=O)[C@H]2[C@@H](c3ccc(C(F)(F)F)cc3)N[C@]3(CCCN(Cc4ccco4)C3=O)[C@H]2C1=O | nt | nt | nt | 19 | 16µM* | 23µM*
SMILES | BCR signal inh | SW480 rerep | MCF10A rerep | IL1B secr inh | TDP1 cell noCPT | DT40 TDP1 CPT
CC1(C)Oc2c(ccc(O)c2CN2CCOCC2)C2=C1CCCC2 | nt | -9% | 24% | -28 | ? | ?
CC1CCC2(CC1)NC(=O)N(CC(=O)Nc1cccc(C#N)c1)C2=O (configuration not stated) | 2% | -1% | 3% | 0 | 2% | -17%
Cc1cccc(OC(C)C(=O)N2CCN(Cc3ccc4c(c3)OCO4)CC2)c1 (configuration not stated) | -8% | -2% | ? | 0 | ? | ?
O=C(CSc1nnc(Cc2cccs2)n1Cc1ccco1)Nc1cccc(Cl)c1 | 2% | -2% | 6.5µM* | -9 | ? | ?
N#C/C(=C/c1ccc(N2CCCC2)c([N+](=O)[O-])c1)c1nc2ccccc2[nH]1 | 17% | -5% | -2% | -6 | 15µM* | 13µM*
CCCCN(C=O)c1c(CC)nc2ccc(C(=O)N3CCCCC3)cn12 | nt | nt | nt | -2 | 8% | ?
CC(=O)c1ccc(N2CCN(S(=O)(=O)c3ccc(-c4coc(C)n4)cc3)CC2)cc1 | nt | nt | nt | nt | -22% | -22%
CN1CCN(c2nc(-c3ccoc3)nc3ccccc23)CC1 | nt | nt | nt | nt | -14% | 3%
CCOc1cc(NC(=O)c2ccccn2)c(OCC)cc1NC(=O)c1ccc(Cl)cc1 | 1% | -7% | 2% | 29 | 1.2µM* | 1.5µM*
O=C(CN1C(=O)NC2(CCCCCCC2)C1=O)Nc1cccc(Br)c1 | ? | -6% | 10% | -5 | 21µM* | 16µM*
COc1ccc(N2CC(NC(=O)c3ccc(Br)o3)CC2=O)cc1 (configuration not stated) | -3% | nt | nt | nt | -22% | -17%
O=C(Nc1nc2ccc(F)cc2s1)c1nc(S(=O)(=O)Cc2ccccc2)ncc1Cl | nt | nt | nt | nt | 2.3µM* | 2.3µM*
Cc1noc(C)c1S(=O)(=O)N1CCC(C(=O)Nc2ccc(OC(F)(F)F)cc2)CC1 | 2% | 3% | 16µM* | 15 | ? | ?
